Results published in PubChem BioAssay AID1508600 (Functional Genomics Laboratory (NCATS/FGL), 2020).
The whole screen tested about 53,000 sequences, of which about 3,700 (7%) were called active.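 How the source made its calls: active means gene knockdowns whose robust z-score for IL-1 alpha signal is at least 2 or at most -2, so actives lie on both sides; inactive means the rest.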 Shown is part of a subset that was picked to be rich in actives.

assay: Components of the Cytosolic LPS Sensing Pathway: Gene Identification via Genome-wide siRNA Screen; conditions: RAW264.7 macrophages, IL-1a HTRF, actives lie on both sides, screened at 100 nM (by protocol), cells primed 5 h with Pam3CSK4 first;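 further: robust z of the log signal after scaling to non-targeting control siRNA wells of the plate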
Summary of the method: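 Cells (RAW264.7, 1×10^4 per well) were transfected with siRNA at 100 nM and cultured 48h at 37 degrees C. Pam3CSK4 was added for 5 hours; LipidA transfection followed for 24 hour. IL-1a was then measured by HTRF.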

z-score, active:
GGACAUAGAGAACAUCAUCTT against Cabp7 4.02, GCCUAAAAAGAGUGGGUCATT against Mllt1 -2.73, GAACUACCUGGACUUCCACTT against Cox6b1 2.5, GGAAAUGUUGCCGUUGUCCTT against Mfsd8 2.13, GCUUCUGUUCGUUACGUCCTT against Ndufc2 2.55, GGCUUCAAAACAUUUUCAGTT against Kansl1l 2.81, GGAGAAGAAAGCAAAAACCTT against Ing1 -2.11, CCACCUGUGCUACCACUUATT against Rexo4 -2.34, GCCCGAUAUUAUAACGGUGTT against Eomes 2.97, GGUGUUAUCAGAAUUCAGATT against Cars 2.6, GCAGAGACUACUUAGCAAGTT against Adprm 2.29, GGAAGAGAGGGUGAAUAUGTT against Tmem41b -2.56, GGAACAGAGAUAUGAAACATT against Olfr738 -2.4, GGAUCAACAGAGGUUGGCATT against Aldh1a7 -2.03, GCAUUCAGGACCUGUGGCUTT against Olfr890 -2.33, GGAAAUUUUCAAGCUCAAGTT against Gsdmd -2.44, CGUACCUAAGCAUACCAGCTT against Gpr20 4.94, GCCUCCUACUGGUUCCAAATT against Commd7 2.05, GGAGAUCUCCUCAGCCACATT against Gemin4 -2.14, GGAAUUAAAUGAACCCAGATT against Arhgap8 2.48, GGGCAUGGAACAAGAUGUCTT against Nckipsd -2.43, GGUUUUCCUAAAGUCAACATT against Bfar -2.24, GGGCACACCCAUGAAGACATT against Hnf1a 4.58

z-score, inactive:
GGCAACAAAUCAAAGCAGCTT against Anxa7 1.4, GGUACAGAAUAUGUCACAGTT against Olfm3 0.627, GGUCCUGGAAUCUCAAAAUTT against Entpd1 -0.506, GCUCAAAACAAUCCACGCCTT against 1700006J14Rik -0.47, GCAGGAGUUUAUCAGAGGATT against Prim2 -1.64, CCAUGUCAACGACCAUCAUTT against Glis2 0.189, GGACAACUUCCUAGGGCUCTT against Esyt3 0.248, GGCCACAGGAAGUCAGUUATT against Gsk3b -1.23, GCACUUUCCUAAUGGUCCUTT against Ifnab 0.104, CCCAGAAUUGAACUAAAAATT against Mrpl32 -0.488, GCUACCGUGGGCGAUGUAATT against Dbi -0.37, GGUAGAAAAAACACAAACGTT against Ppp2r3c 1.43, GGUUUUUGAUGAUUGCUUUTT against Slc49a4 0.221, CGUAAAUUCACCAAGGAGCTT against Slc19a1 -0.805, GCUUUUUGAGUCUGAUUUATT against Dmgdh 0.413, GGAAAGGAAUCCAAAAAUCTT against Lias -0.42, GGAUAAAGCAUCAGACAAATT against Hmgn1 -0.202, CCUCAAUUUCGAAGACCCUTT against Asb6 1.84, GCGGGACUGACCUCUUAAUTT against Guk1 -0.244, GGCACAUCACUGCUUACCUTT against Rce1 -1.73, CGAGGUCAAUAUCAUUCCATT against Serpinb11 0.727, GGACUUAUGGCAUUAGAAUTT against Nup88 -1.17, GGAUCUUUCUUUUCUCUCUTT against Rab6b 0.32, GGCUGUUGAACAGGUUAUCTT against Mis12 0.645, GCAUCGUCUAUAUUUUUGGTT against Timm50 -1.56, GGUUAUGAGGCUUAAUAAATT against Atxn7l1 0.965, GGGACUUAUGUACAACUUCTT against Idua 1.53, GGAUGUGUCAGAAAAGUUATT against Lars2 0.641, CGUGUAACACACGAUUAGATT against Myot 0.587, GGAGAGAGAUUUUCAAUAUTT against Gtdc1 -0.41, GGUAUUUUGACAGAGUCGATT against Add1 -1.24, CCUACAGCAACCAUAAGGATT against Plch2 -1.6, GGUCUGGAUGCUUUAGAAUTT against Fam114a1 -0.373, UCAGCUGGUUUUAAUCUCUTT against Olfr1029 -0.193, GGCUCAGAUUGAUAGGAUATT against Gmfg 0.103, GGGUACGUUCAAGUGCUUCTT against Agtpbp1 1.74, GCAAGAAUCAUCCGGUUACTT against Ttc39b 1.36, GGCACAGACCUCACAGUUATT against Olfr64 0.534, GGCUUGCUAAAGGAUGGGATT against Coq8b 0.0536, GCAGACAAUAUCUCUGAAUTT against Olfr459 -0.942, GGAACUAUUUUUUACCCAATT against Dclre1a -0.497, CCAUUACAUCAGCUUUAUUTT against Pamr1 -0.845, GCACCAAUCAAUGAGGAGATT against Was -0.785, GGUGCCUUUCUGCUUUUGATT against Spink12 1.87, GCCUAUUCACCAAAUCACATT against Frrs1 0.408, GGAAACCUUUUACCUUUAATT against Padi1 -0.874, GGAGCUCUAAAAUUGACUUTT against Zfp92 1.17, GGGUUAGAGUAAGGUAUUATT against Tsn -0.879, GGCAUGAGGGCAAAUGAAATT against 4933434M16Rik -0.707, GGUGCCAUCCCAAACUUUATT against Frat2 0.788, GGAGGUUACAUAACAGGUGTT against Itsn2 1.86, GGUGGUUUACCAAACGGUGTT against Ces2g -0.00874, GGAAGCGGGAGAUAGAGGATT against Xpo6 -0.108, CCUUUAGAGGAAUUCACUUTT against Npas2 -0.576, GGAGACUCCUAAGAAGCAGTT against Cc2d1a 0.445, GGGCUUUGGAUGAACUGCATT against Cldn17 -0.0702, GGAUGUACAUUCUACCUAUTT against Bap1 -0.239, CGAUCGUAUUCAAUGGAAATT against Rims2 -0.998, GGUGGUCUGAUCGUAGACATT against Lrrc61 0.672, GGCAUUCCAGAGAAAGCGUTT against F3 -1.33, GGCUAAUGAAGCACGCAGATT against Tspan33 0.264, CCUUCUAAUUAUCACCAAATT against Arhgap18 -0.102, GGAGCAUUUGUUUCCAAGATT against Cd38 -1.33, CGAUCUGUGAUUGAACCACTT against Pak1 -0.0456, GGACAUCAAUUCAACAGUUTT against Lifr -0.361, GGAACAUGUCUCCUGAUCUTT against Add3 -1.07, GGAGCAUGUCUUUAAGAAGTT against Stac -1.15, GGGUAAUACUCUUUGGUGCTT against Olfr594 0.34, GCCUGGUUUCUCCCUCAAATT against Pkmyt1 -0.567, GUCCUGGAAGAAAUGAGAATT against Ifna4 0.781, GGGAUCUAAAGGCUGAAAATT against Mark4 -0.291, CCCAACUUAAAAGUACGUUTT against Hdac5 0.83, GGUCAUGAUCAAGACACAUTT against Tmem63c 0.371, GGACAAACCUUGGAAGAUUTT against Ccdc166 -0.24, GCGGCGAUACUUCUACUUGTT against Grk2 -0.584, CCUACAUCAGGUCAGCAAGTT against Mrto4 1.26, GGCCAUUUGGAAACUAUUATT against Anapc11 -0.109, GGCAAAUCCCGUUCACUGATT against Magel2 -1.08, CCAGUAUAUUCUGAGGGUUTT against Isl1 0.374, CCCGUAACCAUUUACUGGUTT against Tyro3 0.85, GCAUACGUGUUCAAUGGUGTT against Ppef2 -0.541, GGUUUUACUGUAGACCUUUTT against Hnrnpa1 0.542, GAGAACGCGUUUUUGGGACTT against Defa5 1.66, GGGUUGGAACAAGGUAAUUTT against Usp16 -0.546, GGAAAAGUUGCAUUUGGUCTT against Wdr17 -1.02
